Assay outcomes: PubChem BioAssay, several laboratories
CYP2C9 inhib: blockers of cytochrome P450 2C9 activity – biochemical, luminescence, ADME assay, primary screen; P11712; CYP2C9 Supersomes, luciferin-H conversion; inhibition, % at 5 µM; actives 20% (n = 96,000); AID 777, 2007;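 active means blocking of liver enzyme CYP2C9 beyond about 50% at 5 µM, limit read from the data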
Target sequence (P11712 whole entry, looked up): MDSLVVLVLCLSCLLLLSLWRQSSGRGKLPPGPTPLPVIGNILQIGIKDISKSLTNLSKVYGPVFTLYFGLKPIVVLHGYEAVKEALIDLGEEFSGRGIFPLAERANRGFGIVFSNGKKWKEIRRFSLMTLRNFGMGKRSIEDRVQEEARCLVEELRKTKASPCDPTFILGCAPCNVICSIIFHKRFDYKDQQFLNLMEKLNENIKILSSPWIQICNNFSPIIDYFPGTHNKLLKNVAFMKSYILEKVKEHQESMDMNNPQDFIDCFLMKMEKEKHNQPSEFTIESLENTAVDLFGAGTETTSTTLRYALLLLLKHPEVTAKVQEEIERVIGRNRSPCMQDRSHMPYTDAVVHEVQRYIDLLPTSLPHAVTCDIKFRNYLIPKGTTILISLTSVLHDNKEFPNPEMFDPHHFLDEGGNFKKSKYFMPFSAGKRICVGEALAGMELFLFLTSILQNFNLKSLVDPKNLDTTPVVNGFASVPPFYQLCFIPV
PostGolgi yeast: phenotypic screen on post-Golgi transport, primary screen; inhibition, % at 10 µM; AID 739, 2007; actives 0.9% (n = 98,000); post-Golgi transport phenotypic cell assay;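 further: yeast cells grown in 1536-well plates; yeast grown about 18 h at 30C before absorbance read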
CYP2C19 activ: human CYP2C19 activators, primary screen, biochemical, luminescence; activation factor at 5 µM; recombinant CYP2C19, luciferin-H EGE luminescence; stronger effect = higher value; 0 = fully inhibited enzyme, 1 = untreated enzyme; 96,000 tested, under 10 active; Cytochrome P450 2C19 (Homo sapiens), P33261;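 active means activation factor of at least 2 at 5 µM in the primary screen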
CYP2C9 act: human CYP2C9 activators, primary screen, biochemical, luminescence; Cytochrome P450 2C9 (Homo sapiens), P11712; recombinant CYP2C9, luciferin-H conversion; stronger effect = higher value; factor 1 = untreated enzyme, 0 = blocked; activation factor at 5 µM; actives 1.4% (n = 96,000);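 active means activation factor of 2 or more for CYP2C9 at a 5 µM dose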
CYP2C19 inhib: blockers of cytochrome P450 2C19 activity – biochemical, luminescence, ADME assay, primary screen | P33261 | CYP2C19 Supersomes, luciferin-H EGE luminescence, 30 min | inhibition, % at 5 µM | actives 21% (n = 96,000);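 active means CYP2C19 inhibition above a set limit at 5 µM in the primary screen, cut at about 50% in these data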
PostGolgi ctrl: growth inhibition of yeast control strain, primary screen, counter-screen for post-Golgi transport modulator project. efflux-deficient yeast background strain, growth absorbance A615, 16 h. inhibition, % at 10 µM. actives 5% (n = 98,000). AID 738, 2007
Hits are given with their value; . = inactive; / = no result given. An excerpt weighted towards active compounds, which were near 32% of everything screened. Unless noted, no stated cut-off is given here; in the data, active means inhibition above about 30%; inactive means the rest.

SMILES	CYP2C9 inhib	PostGolgi yeast	CYP2C19 activ	CYP2C9 act	CYP2C19 inhib	PostGolgi ctrl
O=C(c1cc2cc(Br)cc(Br)c2oc1=O)N1CCCc2ccccc21	.	.	.	.	.	.
Cn1c(=O)n(Cc2ccccc2)c(=O)c2c1nc1n2CCCN1CCc1ccccc1	.	.	.	.	57.8	.
CC1CCC(=C(C#N)c2nc(-c3cc4ccccc4oc3=O)cs2)CC1 (stereo not given)	88	.	.	.	.	.
Cc1cc(C)n2c3c(c(C#N)c2n1)CC(C)(C)OC3	.	.	.	.	.	.
CCC(C)(C)NC(=O)C(c1ccc(F)cc1)N(Cc1ccco1)C(=O)c1cnccn1 (stereo not given)	.	.	.	.	.	.
Cc1ccc(C(=O)CC2(O)C(=O)N(Cc3ccc4c(c3)OCO4)c3ccccc32)cc1 (stereo not given)	.	.	.	.	54	.
CCn1cc(C(=O)NCc2cccnc2)c(=O)c2cc(F)c(N3CCN(C(=O)c4ccco4)CC3)cc21	68	.	.	.	.	.
NC(=O)CN1CCOCCOCCN(CC(N)=O)CCOCC1	55	.	.	.	.	.
O=C1c2ccccc2C(Nc2ccc(S(=O)(=O)N3CCCCC3)cc2)N1Cc1ccco1 (stereo not given)	90	.	.	.	.	.
COC(=O)CSC1=C(C#N)C(c2ccc3c(c2)OCO3)C2=C(CCCC2=O)N1 (stereo not given)	85.6	.	.	.	74.2	.
Cc1ccccc1C(=O)N1CCC(C(=O)Nc2cccc(F)c2)CC1	51	.	.	.	.	.
COc1cc(CN2CCN(c3ccc(C)cc3)CC2)cc([N+](=O)[O-])c1O	.	92	.	.	.	.
Cc1noc(C)c1S(=O)(=O)N1CCCC(C(=O)NCCc2ccccc2)C1 (stereo not given)	.	.	.	.	.	.
CSc1nsc(SCC(=O)N2CCCc3ccccc32)n1	80.5	.	.	.	99.1	.
CCOc1cc(-c2c(C#N)c(N)nc3c2CCCC3)ccc1O	.	.	.	.	61	.
c1ccc(CSc2nnnn2-c2ccc3c(c2)OCCO3)nc1	.	.	.	.	90	.
Cc1ccccc1NS(=O)(=O)c1cc(C(=O)Nc2ccccc2-c2ccccc2)ccc1Cl	84	.	.	.	.	.
O=C1CC(Cc2ccccc2)C(=O)N1CCc1ccc2c(c1)OCO2 (stereo not given)	.	.	.	.	86	.
O=C(CSc1ccc(Cl)cc1)N1CCN(c2ccc([N+](=O)[O-])cc2Cl)CC1	.	82	.	.	.	78
O=C1c2ccccc2C(Nc2ccc(S(=O)(=O)N3CCOCC3)cc2)N1Cc1ccco1 (stereo not given)	60	.	.	.	.	.
O=C(Nc1ccc(Cl)cc1C(=O)NCCN1CCOCC1)c1ccco1	68	.	.	.	.	.
COC(=O)Nc1ccc(S(=O)(=O)N2c3ccccc3CCC2C)cc1 (stereo not given)	.	.	.	.	.	34
Cc1noc(C)c1S(=O)(=O)NCC(=O)O	.	.	.	.	.	.
Cc1cccc(C(=O)Nc2c(C#N)c(C)c(C)n2Cc2ccccc2)c1	.	.	.	.	.	.
Cc1ccc(CCNC(=O)C2CCN(C(=O)c3sccc3-n3cccc3)CC2)cc1	.	.	.	.	.	.
SMILES	CYP2C9 inhib	PostGolgi yeast	CYP2C19 activ	CYP2C9 act	CYP2C19 inhib	PostGolgi ctrl
OC(c1ccccc1)c1nc2ccccc2s1 (stereo not given)	.	.	.	.	65	.
O=Cc1ccc(OCC(=O)NC(=O)NC2CCCCC2)cc1	.	.	.	.	.	.
O=C1CCCC2=C1C(c1ccc3c(c1)OCO3)c1c([nH]n(-c3ccccc3)c1=O)N2 (stereo not given)	.	.	.	.	.	.
Cc1nc(N2CCN(c3ccccc3)CC2)nc2c1C(=O)CCC2	.	.	.	.	.	.
COc1ccc(OC)c(NC(=O)CSc2nnc(CNc3ccc(F)cc3)o2)c1	.	.	.	.	56	.
COc1ccc(OCCCCOc2ccccc2Cl)cc1	.	.	.	.	.	.
COc1ccc(S(=O)(=O)N(C)CC(=O)Nc2ccc(C(F)(F)F)cc2)cc1Cl	57	.	.	.	.	.
COc1ccc(C(O)P(=O)(O)CCc2ccccc2)cc1 (stereo not given)	.	.	.	.	.	.
Cc1cc(Nc2ccccc2N2CCOCC2)n2ncnc2n1	.	/	.	.	.	/
N#Cc1c(N2C(=O)C3C4C=CC(C4)C3C2=O)sc2c1CCC2 (stereo not given)	.	.	.	.	64	.
COC(=O)c1ccc(C(C(=O)NC2CCCCC2)N(C(=O)Cc2cccs2)C2CC2)cc1 (stereo not given)	.	.	.	.	.	.
CN(C1CCS(=O)(=O)C1)S(=O)(=O)c1ccc(C2CCCCC2)cc1 (stereo not given)	.	.	.	.	.	.
O=C(NC1CCCCC1)C(c1ccc2ncccc2c1)N(Cc1ccccc1)C(=O)c1ccc2c(c1)OCCO2 (stereo not given)	66.9	.	.	.	80.3	.
Cc1ccc(-c2noc(C3CCCN(C(=O)c4ccc(F)cc4F)C3)n2)cc1 (stereo not given)	.	.	.	.	.	.
N#Cc1cc(-c2ccccc2)cnc1Cl	.	.	.	.	.	.
O=C(NCc1ccco1)[C@@H]1CSC2c3ccccc3C(=O)N21 (stereo not given in full)	.	.	.	.	57	.
CCOC(=O)c1c(C)c(C(=O)NCC2CCCO2)c(C)n1C (stereo not given)	.	.	.	.	.	.
COc1ccc(CN(C(=O)c2ccc(-c3ccccc3)[nH]2)C(C(=O)NCC2CCCO2)c2ccc(C)o2)cc1 (stereo not given)	.	.	.	.	58	.
Cc1nn(-c2ccccc2)c2[nH]c(=O)c(CNc3ccc(N4CCOCC4)cc3)cc12	56.8	.	.	.	.	.
COc1ccc(Cl)cc1NC(=S)N1CCN(c2ccccn2)CC1	.	.	.	2.5	56	.
CC1CC(C)CN(C(=O)CNS(=O)(=O)c2ccc(Br)s2)C1 (stereo not given)	.	.	.	.	.	.
COC(=O)NC1CSCC1OC(=O)CN1C(=O)c2ccccc2C1=O (stereo not given)	.	.	.	.	.	40
CC1=C(C(=O)N2CCCCC2)C(c2cccs2)NC(=O)N1 (stereo not given)	.	.	.	.	.	.
C=CCN=C1SC(CC)C(=O)N1S(=O)(=O)c1ccc(C)cc1 (stereo not given)	.	.	.	.	84	.
Cn1c(N2CCCC2)nc2c1c(=O)n(Cc1cccc(F)c1)c(=O)n2C	80.9	.	.	.	.	.
C=CCN1CCN(C(c2ccccc2)c2nnnn2CCC(C)C)CC1 (stereo not given)	.	.	.	.	.	.
CCN(CC)CCCN1C(=O)C(=O)/C(=C(/O)c2ccc3c(c2)OCCO3)C1c1ccc(C)o1 (stereo not given)	.	/	.	.	.	/
CCCSc1nc(=O)n2cccc(C)c2n1	.	.	.	.	.	.
O=CN(/C=C1\Sc2ccccc2C1=O)Cc1ccccc1	56	.	.	.	.	.
